In PubChem BioAssay AID588676 (Johns Hopkins Ion Channel Center, 2011):
The campaign covered roughly 310,000 compounds. About 3,900 (1.3%) were called active. This is one part of a sample in which actives are shown more often than they occur.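 Rule for the calls: active = calcium-response B-score plate-corrected more than 3 library SD below zero, starting fluorescence within 5 deviations, no agonist response on first addition; inactive = the rest.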

Biological target: Mas-related G-protein coupled receptor member X1 (Homo sapiens) (UniProt Q96LB2)
Assay: antagonists of human MrgX1 receptor, primary screen, HEK293 cells, Fluo-4 calcium flux (AID 588676);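 for B-score: peak minus trough fluorescence over baseline after final BAM8-22 challenge near maximal dose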
Settings: Fluo-4, BAM8-22 antagonism, at 10 µM; hits give low values

Sequence of Mas-related G-protein coupled receptor member X1 (Homo sapiens) (Q96LB2 whole entry, looked up): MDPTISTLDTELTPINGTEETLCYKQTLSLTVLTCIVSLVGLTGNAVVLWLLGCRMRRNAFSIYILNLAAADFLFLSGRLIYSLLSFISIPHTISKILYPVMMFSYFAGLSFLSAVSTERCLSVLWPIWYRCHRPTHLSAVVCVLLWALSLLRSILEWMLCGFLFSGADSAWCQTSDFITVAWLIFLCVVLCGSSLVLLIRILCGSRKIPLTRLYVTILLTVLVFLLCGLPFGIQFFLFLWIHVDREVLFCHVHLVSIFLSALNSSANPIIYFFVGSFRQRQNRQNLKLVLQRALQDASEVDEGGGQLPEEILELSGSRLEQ

Row | Structure (SMILES) | B-score
1 | CCOc1ccc(C(=O)NCCCN2CCCC2=O)cc1 | inactive
2 | O=C1CSC2=NCN(c3ccccc3)CN12 | inactive
3 | O=C(Cc1c(F)cccc1Cl)Nc1ccc(-n2cnnn2)cc1 | inactive
4 | CN(C)CCc1c[nH]c2ccc(Cn3cncn3)cc12 | inactive
5 | N#Cc1cccc(CN2CCC(=O)N([C@H](CO)c3ccccc3)CC2)c1 | inactive
6 | Cc1ccccc1NC(=O)C(C)c1ccc(-c2ccccc2)c(F)c1 (stereo not given) | inactive
7 | CC(=O)c1c(C)[nH]c(=S)c(C#N)c1-c1ccc(F)cc1 | inactive
8 | COc1ccc(CN2CCN(C(=O)CCC(=O)Nc3nnc(C(C)C)s3)CC2)cc1F | inactive
9 | O=C(c1ccc(O)cc1)c1ccc(C(=O)O)c(C(=O)O)c1 | -10.2 (active)
10 | CC(C)CCC(C)NC(=O)c1ccc2nccnc2c1 (stereo not given) | inactive
11 | Cc1cc(NC(=O)[C@H](C)NC(=O)c2ccco2)ccc1Br | inactive
12 | COc1ccc(N2CC(NS(=O)(=O)c3ccc4ccccc4c3)CC2=O)cc1 (stereo not given) | inactive
13 | COc1ccc(C2(O)C(=O)Nc3ccccc32)cc1 (stereo not given) | inactive
14 | CCOC(=O)Nc1ccc2c(c1)N(C(=O)CCN1CCN(CCO)CC1)c1ccccc1CC2 | -9.01 (active)
15 | CCOC(=O)N1CCN(C(=O)COc2ccc(Br)cc2)CC1 | inactive
16 | C=C(C)C1CC=C(C)/C(=N\NC(=O)CNc2ccccc2OC)C1 (stereo not given) | -6.1 (active)
17 | O=C(Nc1cccc([N+](=O)[O-])c1)N1CCc2ccccc2C1 | inactive
18 | Cc1cnc(CN(C)C(=O)CC2C(=O)NCCN2Cc2cccc(F)c2F)[nH]1 (stereo not given) | inactive
19 | O=C(CSc1nc2nccnc2c(=O)n1Cc1cccs1)Nc1ccccc1F | inactive
20 | CC(C)CNC(=S)NC(=O)c1ccc(Cl)cc1 | inactive
21 | COc1ccc(NC(=S)N2N=CCC2c2ccccc2)cc1 (stereo not given) | -7.31 (active)
22 | Cc1ccc(Cl)c(OCC(=O)N(C)CC(=O)Nc2ccc(N3CCOCC3)cc2)c1 | inactive
23 | O=[N+]([O-])c1ccc(Oc2ccc(F)cc2Br)c2ccncc12 | inactive
24 | COc1ccc(N2CCN(CCCNC(=O)C3CCN(S(=O)(=O)N4CCOCC4)CC3)CC2)cc1 | inactive
25 | CCOc1ccc(CN2CCC(n3nccc3NC(=O)C3CC3)CC2)cc1CO | inactive
26 | CCC(=O)NC(NCC1CCCO1)C(Cl)(Cl)Cl (stereo not given) | inactive
27 | C1=C(N2CCOCC2)/C(=C/c2nc3ccccc3[nH]2)CC1 | -5.3 (active)

Row | Structure (SMILES) | B-score
28 | CN(C)C(CNC(=O)Cc1ccc([N+](=O)[O-])cc1)c1ccccc1 (stereo not given) | inactive
29 | O=C(C1=C[C@H](C2CC2)C[C@H](OCc2ccc(CO)cc2)O1)N1CCN(Cc2ccccc2)CC1 | inactive
30 | CCOC(=O)c1c(C)nc(-c2ccccc2)nc1NC(=O)C(C)C | inactive
31 | O=C(CN1CCN(c2ccc(Cl)cc2)CC1)N1CCCC1 | -6.44 (active)
32 | COc1cc(/C=C2/SC(=S)N(Cc3ccccc3)C2=O)cc(OC)c1O | -7.51 (active)
33 | O=c1[nH]c(N2CCOCC2)nc2ccccc12 | inactive
34 | Cc1cc(C)cc(N(CC(=O)NC2CCCC2)C(=O)CCC(=O)Nc2nccs2)c1 | inactive
35 | CCOC(=O)CNC(=O)CSc1ncccc1-c1nc2ccccc2[nH]1 | inactive
36 | Cc1ccc(S(=O)(=O)Nc2nc3ccccc3s2)cc1[N+](=O)[O-] | inactive
37 | CCC(=O)NCc1cc(-c2nn(C)c(=O)c3ccccc23)ccc1OC | inactive
38 | COCCOC(=O)C1=C(C)NC(=O)NC1c1cc2c(cc1Br)OCO2 (stereo not given) | inactive
39 | Cc1ccc(S(=O)(=O)NC(=O)Nc2nc(-c3ccc(F)c(F)c3)cs2)cc1 | inactive
40 | S=C(NCc1ccc(Cl)cc1)NC12CC3CC(CC(C3)C1)C2 | -5.44 (active)
41 | OCC1(Cc2ccccc2C(F)(F)F)CCN(Cc2cccc3cnccc23)CC1 | -7.22 (active)
42 | COc1ccc(NC(=O)c2sc3nc(C)nc(N4CCN(c5ccccn5)CC4)c3c2C)c(OC)c1 | inactive
43 | N#CC1=C(N)Oc2c(ccc3cccnc23)C1c1ccncc1 (stereo not given) | inactive
44 | Cc1ccc(CNC(=O)C2CC(=O)N(C3CCCCCCC3)C2)cc1 (stereo not given) | inactive
45 | Cc1ccc(C(=O)COC(=O)CCN2C(=O)C3C4CCC(C4)C3C2=O)cc1C (stereo not given) | inactive
46 | Cc1cc(Br)ccc1NC(=O)c1cnc(N2CCN(c3ccccn3)CC2)c2ccccc12 | -5.72 (active)
47 | FC(F)(F)c1nc2ccccc2nc1N/N=C/c1ccc(Cl)cc1 | inactive
48 | Nc1[nH][nH]c(=O)c1N=Nc1ccc2c(c1)OCO2 | inactive
49 | Cc1c(NC(=O)CCC2CCCCC2)cc(C(=O)N2CCOCC2)cc1[N+](=O)[O-] | inactive
50 | COCC(=O)Nc1ccc(Br)cc1 | inactive
51 | CN(C)S(=O)(=O)c1ccc(N2CCCC2)c(C(=O)NCc2ccccc2)c1 | inactive
52 | CCOCCCN1C(=O)C2C(C(=O)Nc3ccc(OCC)cc3)C3C=CC2(O3)C1C(=O)NC1CCCCC1 (stereo not given) | inactive
53 | COc1ccc(Br)cc1/C=N/n1c(C)nnc1C | inactive
54 | COc1ccccc1C(=O)NNC(=O)CCN1C(=O)/C(=C\c2ccccc2)SC1=S | inactive

Row | Structure (SMILES) | B-score
55 | O=C(Cc1ccc(Br)cc1)N1CCN(c2ccccn2)CC1 | inactive
56 | O=S(=O)(c1ccc2ccccc2c1)N1CCN(S(=O)(=O)N2CCOCC2)CC1 | -11.5 (active)
57 | CCOC(=O)Nc1ccc2c(c1)N(C(=O)CN1CCN3CCCC3C1)c1ccccc1CC2 (stereo not given) | inactive
58 | Cc1ccc2oc(=O)c3cnn(CC(=O)N4CCCCCC4)c3c2c1 | inactive
59 | O=C1CCCc2c1nc(-c1cccc(Cl)c1)n2O | -7.62 (active)
60 | Cc1c(C(=O)NCC(c2ccco2)N2CCCC2)oc2ccc(Cl)cc12 (stereo not given) | inactive
61 | CC(C)(C)NC(=O)NC(=O)COC(=O)C1(C)CC1(Cl)Cl (stereo not given) | inactive
62 | C=CCN1CC(C)/C(=N\O)CC1C (stereo not given) | inactive
63 | O=C(N/N=C/c1cc(Cl)cc([N+](=O)[O-])c1O)C(O)(c1ccccc1)c1ccccc1 | inactive
64 | Cn1nccc1C(=O)NC1CCCc2c1cnn2-c1ccccc1F (stereo not given) | inactive
65 | Cc1ccc(C(=O)NC2CCN(C(=O)Nc3ccccc3Cl)CC2)cc1 | inactive
66 | CCOC(=O)[C@H]1CCC[C@@H](NS(=O)(=O)c2ccc(NC(C)=O)cc2)C1 | inactive
67 | C=C(C)C1CC=C(C)/C(=N/NC(=O)CCCNc2cccc(C)c2)C1 (stereo not given) | inactive
68 | CCCOc1ccc(Cc2c(Cl)nc(SC)nc2NC)cc1 | inactive
69 | Cn1cccc1C(=O)NNC(=O)COc1ccc(Br)cc1 | -5.34 (active)
70 | COc1cc2c(cc1OC)C(C(C)C)=NC(C)(C)C2 | inactive
71 | Cc1ccc(C(=O)N/C(=C\c2ccco2)C(=O)NC2CCS(=O)(=O)C2)cc1 (stereo not given) | inactive
72 | COc1cc2ccccc2cc1C(=O)N(CCN(C)C)c1nc2c(F)cccc2s1 | inactive
73 | COc1ccc(/C(O)=C2\C(=O)C(=O)N(Cc3ccco3)C2c2ccc(OC)cc2OC)cc1 (stereo not given) | inactive
74 | C/C=C/C=C/C(=O)OCC(=O)Nc1ccc(Cl)cc1 | inactive
75 | COc1cc(N)c(Cl)cc1C(=O)OCC(=O)c1ccc2c(c1)NC(=O)CO2 | inactive
76 | COc1cc(N2CCCC2)c(OC)cc1/C=C(/C#N)c1cccc(Br)c1 | -7.19 (active)
77 | O=C(O)CSC(NC(=O)c1cccnc1)(C(F)(F)F)C(F)(F)F | -5.59 (active)
78 | COc1cc(C)c(Cl)cc1S(=O)(=O)n1ccnc1 | inactive
79 | CC(Oc1ccccc1F)C(=O)NN (stereo not given) | inactive
80 | CC(=O)Nc1ccc(Oc2ccc3c(c2)C(=O)NC3=O)cc1 | inactive
81 | COCCN(Cc1cc2cc3c(cc2nc1Cl)OCO3)C(=O)c1cccc(C)c1 | inactive

Row | Structure (SMILES) | B-score
82 | Cc1ccc(OC(=O)CCC(=O)Nc2ccc(Br)cc2)cc1 | inactive
83 | O=C(O)c1ccc(N/N=C/c2ccc3ncccc3c2)cc1 | inactive
84 | C(=N\n1cnnc1)/c1cccnc1 | -4.63 (active)
85 | Cc1ccc(NC(=O)/C(=C/c2ccc([N+](=O)[O-])cc2)NC(=O)c2ccccc2)cc1 | inactive
86 | CCOC(=O)CSc1nnc(-c2ccc([N+](=O)[O-])cc2)o1 | inactive
87 | CN(C)S(=O)(=O)c1cccc(NC(=S)NCc2ccc3c(c2)OCO3)c1 | inactive
88 | O=[N+]([O-])c1ccc(F)cc1Oc1nc(-c2cccnc2)nc2ccccc12 | inactive
89 | CC(=O)c1cc(-c2ccccc2)n(CCC(=O)NC2CCCCCC2)c1C | inactive
90 | Cc1cc(C)n(C(=O)c2ccc(C)c(S(=O)(=O)N3CCOCC3)c2)n1 | inactive
91 | COc1ccc(C(=O)CSc2nccc(=O)[nH]2)cc1 | inactive
92 | Cc1cc(C)n(CCNC(=O)CC2C(=O)NCCN2Cc2ccc(C)o2)n1 (stereo not given) | -4.73 (active)
93 | Cc1cc(C(=O)NC2CCCc3c2cnn3-c2cccc(C)c2C)c(C)o1 (stereo not given) | inactive
94 | ON=C1/C(=N\O)CC2(C/C1=N/O)OCCO2 | inactive
95 | Cc1ccc(S(=O)(=O)NNC(=O)/C=C/c2cccc(F)c2)cc1 | inactive
96 | O=C(/C=C/c1ccc(Cl)cc1Cl)NCc1ccco1 | inactive
97 | Cc1cccc(NC(=O)COc2ccccc2C)n1 | -4.62 (active)
98 | CCn1ccnc1CN(C)C(=O)c1cc(COc2ccc(Cl)cc2OC)on1 | inactive
99 | Cc1cccc(NC(=O)Cn2c(=O)n(Cc3ccccc3)c(=O)c3c(C)c(C)sc32)c1 | inactive
100 | CC1CCC(NC(=O)C2c3ccccc3C(=O)N2Cc2ccc3c(c2)OCO3)CC1 (stereo not given) | inactive
101 | O=C(Cn1c(-c2cscn2)nc2ccccc21)Nc1ccc(Cl)cc1 | inactive
102 | O=S(=O)(CCc1nc2ccccc2o1)c1ccc(Cl)cc1 | inactive
103 | Cc1ccc(S(=O)(=O)N2[C@@H](c3cccc(Cl)c3)C(C(=O)O)=CC[C@H]2c2ccc(Cl)c(Cl)c2)cc1 | -6.18 (active)
104 | CC1=C/C(=N\OS(=O)(=O)c2ccccc2)C=CC1=O | -5.63 (active)
105 | O=c1cc(CO)oc(C(Nc2cccc([N+](=O)[O-])c2)c2ccccn2)c1O (stereo not given) | -4.59 (active)
